Our source for the log2 fold change values is the supplement of paper PMC10849652.

The full data set covers some 8,800 targets. This sample favours those with a hit. About 0.5% of all pairs of compound and target were hits.

Chain of UniProt Q58FG1 (Q58FG1 whole entry, looked up): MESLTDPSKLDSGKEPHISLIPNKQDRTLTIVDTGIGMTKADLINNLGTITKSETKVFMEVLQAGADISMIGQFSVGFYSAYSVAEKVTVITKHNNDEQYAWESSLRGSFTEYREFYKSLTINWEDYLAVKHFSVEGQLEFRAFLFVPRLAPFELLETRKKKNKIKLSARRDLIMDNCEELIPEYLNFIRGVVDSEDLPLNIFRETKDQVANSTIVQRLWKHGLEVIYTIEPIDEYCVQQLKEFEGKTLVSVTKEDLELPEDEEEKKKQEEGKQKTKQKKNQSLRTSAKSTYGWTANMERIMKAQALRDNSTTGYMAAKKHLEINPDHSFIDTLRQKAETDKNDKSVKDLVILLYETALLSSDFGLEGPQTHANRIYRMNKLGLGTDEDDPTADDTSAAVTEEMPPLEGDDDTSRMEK
Chain of UniProt Q16891 (Q16891 whole entry, looked up): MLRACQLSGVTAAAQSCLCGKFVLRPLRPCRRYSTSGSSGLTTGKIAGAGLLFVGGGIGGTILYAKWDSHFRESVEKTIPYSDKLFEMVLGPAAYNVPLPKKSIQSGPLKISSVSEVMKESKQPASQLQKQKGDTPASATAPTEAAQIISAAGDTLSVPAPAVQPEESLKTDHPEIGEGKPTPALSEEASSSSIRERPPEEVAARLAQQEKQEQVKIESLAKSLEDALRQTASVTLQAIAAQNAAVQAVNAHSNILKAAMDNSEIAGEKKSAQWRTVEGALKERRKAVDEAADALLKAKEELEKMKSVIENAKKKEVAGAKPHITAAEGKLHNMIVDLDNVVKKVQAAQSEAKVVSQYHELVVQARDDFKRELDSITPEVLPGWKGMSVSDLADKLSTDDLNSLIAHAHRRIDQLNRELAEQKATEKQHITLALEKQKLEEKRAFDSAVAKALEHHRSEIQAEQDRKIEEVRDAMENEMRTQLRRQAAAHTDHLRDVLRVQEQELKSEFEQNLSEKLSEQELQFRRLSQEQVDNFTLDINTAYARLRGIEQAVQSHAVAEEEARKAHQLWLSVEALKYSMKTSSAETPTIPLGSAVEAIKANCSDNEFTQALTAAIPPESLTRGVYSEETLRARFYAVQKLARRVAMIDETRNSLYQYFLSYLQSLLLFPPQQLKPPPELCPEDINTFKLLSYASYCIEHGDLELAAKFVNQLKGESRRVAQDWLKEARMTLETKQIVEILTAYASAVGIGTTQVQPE
Chain of UniProt O00425 (O00425 whole entry, looked up): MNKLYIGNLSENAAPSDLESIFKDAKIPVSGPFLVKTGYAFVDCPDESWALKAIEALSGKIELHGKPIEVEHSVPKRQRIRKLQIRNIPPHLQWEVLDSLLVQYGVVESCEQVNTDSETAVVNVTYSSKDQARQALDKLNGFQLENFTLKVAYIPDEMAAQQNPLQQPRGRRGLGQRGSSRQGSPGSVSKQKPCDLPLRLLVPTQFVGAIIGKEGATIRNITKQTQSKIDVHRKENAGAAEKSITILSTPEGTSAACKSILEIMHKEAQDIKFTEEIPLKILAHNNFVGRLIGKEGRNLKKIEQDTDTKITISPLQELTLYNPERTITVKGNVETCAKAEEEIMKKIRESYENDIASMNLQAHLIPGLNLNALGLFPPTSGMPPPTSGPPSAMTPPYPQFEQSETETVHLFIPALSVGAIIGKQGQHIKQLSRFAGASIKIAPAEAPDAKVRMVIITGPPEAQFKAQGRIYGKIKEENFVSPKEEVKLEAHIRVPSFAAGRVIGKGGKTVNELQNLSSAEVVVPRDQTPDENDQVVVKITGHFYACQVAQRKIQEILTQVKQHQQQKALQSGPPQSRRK
Chain of UniProt Q01628 (Q01628 whole entry, looked up): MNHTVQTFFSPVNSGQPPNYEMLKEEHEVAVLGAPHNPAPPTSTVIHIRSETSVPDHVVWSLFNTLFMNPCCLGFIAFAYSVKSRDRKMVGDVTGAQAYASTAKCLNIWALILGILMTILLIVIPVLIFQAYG
Chain of UniProt Q14527 (Q14527 whole entry, looked up): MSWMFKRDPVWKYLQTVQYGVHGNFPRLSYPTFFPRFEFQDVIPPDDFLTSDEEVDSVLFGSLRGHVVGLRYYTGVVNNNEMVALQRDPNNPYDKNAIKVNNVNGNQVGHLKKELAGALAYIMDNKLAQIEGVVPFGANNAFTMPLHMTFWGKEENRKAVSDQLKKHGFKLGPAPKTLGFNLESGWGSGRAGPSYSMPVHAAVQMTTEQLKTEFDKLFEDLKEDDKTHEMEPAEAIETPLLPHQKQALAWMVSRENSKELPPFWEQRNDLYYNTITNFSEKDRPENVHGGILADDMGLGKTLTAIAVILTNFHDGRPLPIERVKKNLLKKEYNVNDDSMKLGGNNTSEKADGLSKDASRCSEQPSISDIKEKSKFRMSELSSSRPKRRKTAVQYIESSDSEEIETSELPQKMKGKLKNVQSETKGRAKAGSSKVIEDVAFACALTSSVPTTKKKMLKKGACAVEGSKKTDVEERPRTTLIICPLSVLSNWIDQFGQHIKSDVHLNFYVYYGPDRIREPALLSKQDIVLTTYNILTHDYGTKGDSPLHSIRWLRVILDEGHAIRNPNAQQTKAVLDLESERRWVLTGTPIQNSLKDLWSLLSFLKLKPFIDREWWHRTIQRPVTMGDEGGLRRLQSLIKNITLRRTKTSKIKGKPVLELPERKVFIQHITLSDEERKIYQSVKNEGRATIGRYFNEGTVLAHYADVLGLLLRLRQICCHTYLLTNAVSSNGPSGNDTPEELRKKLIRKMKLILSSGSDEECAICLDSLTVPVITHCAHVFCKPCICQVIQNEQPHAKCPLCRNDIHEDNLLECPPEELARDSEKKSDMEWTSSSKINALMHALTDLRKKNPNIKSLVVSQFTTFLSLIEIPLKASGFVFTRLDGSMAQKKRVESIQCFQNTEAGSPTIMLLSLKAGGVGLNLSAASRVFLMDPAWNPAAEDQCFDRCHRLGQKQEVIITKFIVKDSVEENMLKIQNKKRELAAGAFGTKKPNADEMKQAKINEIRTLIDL
Chain of UniProt P23677 (P23677 whole entry, looked up): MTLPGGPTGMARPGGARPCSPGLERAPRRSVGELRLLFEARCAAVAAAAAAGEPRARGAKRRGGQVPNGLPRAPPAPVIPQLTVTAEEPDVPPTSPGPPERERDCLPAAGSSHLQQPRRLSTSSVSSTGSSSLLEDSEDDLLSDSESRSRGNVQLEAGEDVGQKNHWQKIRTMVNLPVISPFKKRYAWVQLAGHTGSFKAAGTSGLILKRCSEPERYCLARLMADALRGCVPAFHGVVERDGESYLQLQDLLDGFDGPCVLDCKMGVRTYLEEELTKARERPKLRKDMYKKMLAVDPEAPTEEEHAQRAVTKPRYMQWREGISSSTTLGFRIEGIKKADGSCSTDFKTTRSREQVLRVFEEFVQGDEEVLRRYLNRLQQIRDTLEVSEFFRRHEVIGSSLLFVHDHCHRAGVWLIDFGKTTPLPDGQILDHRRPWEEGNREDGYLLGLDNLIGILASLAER
Chain of UniProt P04792 (P04792 whole entry, looked up): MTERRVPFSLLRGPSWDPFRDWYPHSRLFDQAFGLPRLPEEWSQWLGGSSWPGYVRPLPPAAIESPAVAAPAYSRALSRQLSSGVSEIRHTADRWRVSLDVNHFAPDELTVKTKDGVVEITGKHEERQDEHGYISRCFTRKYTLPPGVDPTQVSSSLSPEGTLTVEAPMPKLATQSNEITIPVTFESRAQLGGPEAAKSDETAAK
Chain of UniProt P13598 (P13598 whole entry, looked up): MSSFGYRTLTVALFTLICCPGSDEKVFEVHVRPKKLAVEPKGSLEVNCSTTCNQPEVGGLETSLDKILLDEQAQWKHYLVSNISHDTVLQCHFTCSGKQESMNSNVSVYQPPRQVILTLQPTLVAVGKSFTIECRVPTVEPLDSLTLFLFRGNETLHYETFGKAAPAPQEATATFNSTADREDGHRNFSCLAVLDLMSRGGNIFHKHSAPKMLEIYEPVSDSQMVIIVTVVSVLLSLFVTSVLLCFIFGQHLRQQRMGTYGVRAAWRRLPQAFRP
Chain of UniProt Q8IY47 (Q8IY47 whole entry, looked up): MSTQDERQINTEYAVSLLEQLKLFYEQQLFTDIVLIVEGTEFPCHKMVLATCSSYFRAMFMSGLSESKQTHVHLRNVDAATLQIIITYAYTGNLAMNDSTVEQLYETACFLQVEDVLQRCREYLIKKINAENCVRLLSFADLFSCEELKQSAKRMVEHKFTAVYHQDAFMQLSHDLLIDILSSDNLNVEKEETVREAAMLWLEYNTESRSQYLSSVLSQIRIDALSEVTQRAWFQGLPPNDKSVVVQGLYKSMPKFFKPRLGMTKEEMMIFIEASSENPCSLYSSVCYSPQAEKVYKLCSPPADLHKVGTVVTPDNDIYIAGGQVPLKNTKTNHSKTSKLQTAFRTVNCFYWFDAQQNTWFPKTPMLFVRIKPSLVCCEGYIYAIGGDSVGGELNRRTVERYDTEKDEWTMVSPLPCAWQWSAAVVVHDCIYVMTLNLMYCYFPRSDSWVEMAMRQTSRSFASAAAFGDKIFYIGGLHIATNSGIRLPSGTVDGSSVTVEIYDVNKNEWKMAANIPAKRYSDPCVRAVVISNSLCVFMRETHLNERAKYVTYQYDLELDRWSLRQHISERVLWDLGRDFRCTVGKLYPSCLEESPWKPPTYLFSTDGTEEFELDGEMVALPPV
Chain of UniProt P52655 (P52655 whole entry, looked up): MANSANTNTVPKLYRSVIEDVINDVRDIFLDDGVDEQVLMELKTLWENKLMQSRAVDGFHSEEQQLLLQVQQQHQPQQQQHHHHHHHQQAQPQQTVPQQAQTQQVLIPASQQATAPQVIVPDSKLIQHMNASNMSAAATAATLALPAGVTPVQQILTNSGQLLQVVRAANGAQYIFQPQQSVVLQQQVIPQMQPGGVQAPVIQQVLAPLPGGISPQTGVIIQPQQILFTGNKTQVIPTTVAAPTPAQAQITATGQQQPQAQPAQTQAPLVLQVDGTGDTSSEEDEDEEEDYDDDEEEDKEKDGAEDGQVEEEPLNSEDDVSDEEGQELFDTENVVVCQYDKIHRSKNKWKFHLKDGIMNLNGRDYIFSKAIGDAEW

Compound in the first experiment: Cc1sc2c(c1C)C(c1ccc(Cl)cc1)=N[C@@H](CC(=O)OC(C)(C)C)c1nnc(C)n1-2
Description: log2 fold change, soluble protein after heating vs DMSO (PISA); higher = thermal stabilisation; K562 lysate, 10 uM; active = over 0.2 and 3.5 SD of the protein, either way, in both replicates (recomputed). Summed up: (§1)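 The values are log-two fold changes in thermal stability compared with solvent controls and come from duplicates. They were obtained by TMTpro 16plex LC-MS/MS, with channel sums equalised, on the supernatant after 21,000xg for 90 min. That supernatant came from crude K562 extract at 1 mg/mL protein treated with 10 μM compound for 30 min, heated for 3 min across 48°C-58°C, pooled and brought to 0.5% NP-40 at 4°C.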
For the target HSPB1 (UniProt P04792), the log2 fold change was -0.017 (inactive).

Turning to HLTF (UniProt Q14527), the log2 fold change is 0.028 (inactive).

IGF2BP3 (UniProt O00425): the log2 fold change is 0.035 (inactive).

As for ICAM2 (UniProt P13598), the log2 fold change was -0.022 (inactive).

Consider HSP90AA4P (UniProt Q58FG1), for which the log2 fold change is -0.101 (inactive).

On to IMMT (UniProt Q16891), for which the log2 fold change is 0.022 (inactive).

Regarding IMMT (UniProt C9J406), the log2 fold change is 0.077 (inactive).

For ITPKA (UniProt P23677), the log2 fold change is -0.012 (inactive).

Take IFITM3 (UniProt Q01628): the log2 fold change is -0.088 (inactive).

On to HSPA8 (UniProt E9PK54), for which the log2 fold change was -0.046 (inactive).

Compound in the next experiment: c1ccc([C@@H]2C[C@H]2NC2CCNCC2)cc1
Described as above. Summed up: as §1
Consider GSTZ1 (UniProt G3V4T6), for which the log2 fold change was -0.042 (inactive).

As to GSK3A (UniProt P49840), the log2 fold change is -0.044 (inactive).

For the target HADHB (UniProt P55084), the log2 fold change was -0.048 (inactive).

Regarding HNRNPD isoform 3 (UniProt Q14103), the log2 fold change was -0.003 (inactive).

Take GSTM4 (UniProt Q03013): the log2 fold change is -0.016 (inactive).

For HNRNPAB isoform 3 (UniProt Q99729), the log2 fold change is -0.069 (inactive).

On to HMGB1 (UniProt P09429), for which the log2 fold change was 0.115 (inactive).

As for GTPBP2 (UniProt Q9BX10), the log2 fold change was 0.034 (inactive).

Regarding HK2 (UniProt P52789), the log2 fold change was 0.063 (inactive).

Regarding HNRNPH2 (UniProt P55795), the log2 fold change is -0.011 (inactive).

In the case of IMPDH1 isoform 6 (UniProt P20839), the log2 fold change is -0.051 (inactive).

As to KBTBD2 (UniProt Q8IY47), the log2 fold change was -0.119 (inactive).

With ILK (UniProt Q13418), the log2 fold change was -0.002 (inactive).

Turning to HDLBP, A0A024R4E5, the log2 fold change is 0.008 (inactive).

With KEAP1 (UniProt Q14145), the log2 fold change is -0.02 (inactive).

As to GMDS (UniProt O60547), the log2 fold change was 0.005 (inactive).

For IMPDH2 (UniProt P12268), the log2 fold change was 0.017 (inactive).

Take GTF2A1 (UniProt P52655): the log2 fold change was 0.202 (inactive).

On to KHDRBS1 (UniProt Q07666), for which the log2 fold change was 0.045 (inactive).

Regarding HAUS2 (UniProt Q9NVX0), the log2 fold change was 0.176 (inactive).

Turning to INTS1 (UniProt Q8N201), the log2 fold change was 0.004 (inactive).

Take HEATR6 (UniProt Q6AI08): the log2 fold change was 0.014 (inactive).

Turning to HSPB1 (UniProt P04792), the log2 fold change was 0.028 (inactive).

Take HLTF (UniProt Q14527): the log2 fold change was 0.011 (inactive).

IGF2BP3 (UniProt O00425): the log2 fold change is -0.002 (inactive).

Consider ICAM2 (UniProt P13598), for which the log2 fold change is 0.084 (inactive).

HSP90AA4P (UniProt Q58FG1): the log2 fold change was -0.308 (inactive).

On to IMMT (UniProt Q16891), for which the log2 fold change is 0.038 (inactive).

For IMMT (UniProt C9J406), the log2 fold change is -0.056 (inactive).

For ITPKA (UniProt P23677), the log2 fold change was -0.013 (inactive).

As to IFITM3 (UniProt Q01628), the log2 fold change is 0.026 (inactive).

Regarding HSPA8 (UniProt E9PK54), the log2 fold change was -0.125 (inactive).
